Values joined by “and” are separate entries in the source; they are usually repeats but may differ in a detail not shown here. Equal values may be shown once. About 2,000 (36%) of roughly 5,500 compounds were called active. Roughly 18% stayed inconclusive and do not appear here. Cut-off read from the data, not from the text of the source: active = normalized growth mostly below about 0.91 (no sharp cut-off); inconclusive = no clear call, values can overlap the other calls; inactive = mostly above about 0.92. The list shows a part of the results.
Assay: chemical genetic growth profiling, strain panel (AID 1159580);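 note: tested at 20 µM; growth read once vehicle control cultures reached saturation at 30 °C; 1 = growth at the plate median or of vehicle wells; lower values mean less growth of the strain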
Conditions: S. cerevisiae deletion strains, growth OD

Measured: normalized growth

CCOC(=O)NNc1nncc2ccccc12
inactive: locus YAL013W, strain DEP1, stronger effect = lower value 0.992 | locus YAL021C, strain ccr4, stronger effect = lower value 1 | locus YAL026C, strain drs2, stronger effect = lower value 1.03 | locus YAL030W, strain snc1, stronger effect = lower value 1.02 | locus YBL061C, strain skt5, stronger effect = lower value 1.01 | locus YBR009C, strain hhf1, stronger effect = lower value 0.973 | locus YBR021W, strain FUR4, stronger effect = lower value 0.964 | locus YBR023C, strain chs3, stronger effect = lower value 1.02 | locus YBR171W, strain sec66, stronger effect = lower value 1.01 | locus YBR229C, strain ROT2, stronger effect = lower value 0.991 | locus YBR231C, strain swc5, stronger effect = lower value 0.993 | locus YBR279W, strain paf1, stronger effect = lower value 1.02 | locus YCL011C, strain gbp2, stronger effect = lower value 1.04 | locus YCL016C, strain dcc1, stronger effect = lower value 1.03 | locus YCL029C, strain bik1, stronger effect = lower value 0.97 | locus YCL061C, strain MRC1, stronger effect = lower value 0.994 | locus YCL069W, strain vba3, stronger effect = lower value 1.02 | locus YCR088W, strain abp1, stronger effect = lower value 1.01 | locus YDL005C, strain med2, stronger effect = lower value 1.03 | locus YDL035C, strain GPR1, stronger effect = lower value 0.978 | locus YDL040C, strain nat1, stronger effect = lower value 0.996 | locus YDL074C, strain BRE1, stronger effect = lower value 1.01 | locus YDL101C, strain DUN1, stronger effect = lower value 0.991 | locus YDL134C, strain PPH21, stronger effect = lower value 0.979 | locus YDL185W, strain tfp1, stronger effect = lower value 0.983 | locus YDL192W, strain arf1, stronger effect = lower value 0.98 | locus YDR001C, strain nth1, stronger effect = lower value 1.01 | locus YDR069C, strain doa4, stronger effect = lower value 0.985 | locus YDR101C, strain arx1, stronger effect = lower value 0.993 | locus YDR137W, strain rgp1, stronger effect = lower value 1.03 | locus YDR150W, strain NUM1, stronger effect = lower value 1 | locus YDR159W, strain sac3, stronger effect = lower value 0.94 | locus YDR162C, strain NBP2, stronger effect = lower value 0.987 | locus YDR195W, strain ref2 0.981 | locus YDR297W, strain sur2, stronger effect = lower value 1 | locus YDR318W, strain mcm21, stronger effect = lower value 0.974 | locus YDR334W, strain swr1, stronger effect = lower value 1.03 | locus YDR335W, strain msn5, stronger effect = lower value 1.01 | locus YDR388W, stronger effect = lower value 0.973 | locus YDR392W, strain spt3, stronger effect = lower value 0.998 | locus YDR502C, strain sam2, stronger effect = lower value 0.969 | locus YEL003W, strain gim4, stronger effect = lower value 0.998 | locus YEL037C, strain rad23, stronger effect = lower value 1.02 | locus YEL061C, strain CIN8 (second series), stronger effect = lower value 1 | locus YEL061C, strain CIN8, stronger effect = lower value 1 | locus YER015W, strain faa2, stronger effect = lower value 1.01 | locus YER016W, strain bim1, stronger effect = lower value 1.02 | locus YER110C, stronger effect = lower value 0.972 | locus YER111C, strain swi4, stronger effect = lower value 1.01 | locus YER155C, strain BEM2 (second series), stronger effect = lower value 1 | locus YER155C, strain BEM2, stronger effect = lower value 0.99 | locus YER167W, strain BCK2, stronger effect = lower value 0.989 | locus YFR010W, strain ubp6, stronger effect = lower value 0.979 | locus YGL078C, strain dbp3, stronger effect = lower value 0.98 | locus YGL086W, strain mad1, stronger effect = lower value 0.995 | locus YGL167C, strain pmr1, stronger effect = lower value 1 | locus YGL173C, strain kem1, stronger effect = lower value 0.972 | locus YGL227W, strain vid30, stronger effect = lower value 1.02 | locus YGL240W, strain doc1, stronger effect = lower value 0.998 | locus YGL248W, strain PDE1, stronger effect = lower value 1 | locus YGL253W, strain hxk2, stronger effect = lower value 1.02 | locus YGR135W, strain pre9, stronger effect = lower value 0.97 | locus YGR229C, strain SMI1, stronger effect = lower value 0.984 | locus YGR252W, strain gcn5, stronger effect = lower value 0.962 | locus YHR013C, strain ard1, stronger effect = lower value 1.02 | locus YHR027C, strain rpn1, stronger effect = lower value 0.993 | locus YHR030C, strain SLT2, stronger effect = lower value 0.99 and 0.966 | locus YHR079C, strain IRE1 (second series), stronger effect = lower value 0.983 | locus YHR079C, strain IRE1, stronger effect = lower value 0.982 | locus YHR094C, strain hxt1, stronger effect = lower value 0.973 | locus YHR129C, strain ARP1, stronger effect = lower value 0.999 | locus YHR142W, strain chs7, stronger effect = lower value 1.04 | locus YHR200W, strain rpn10, stronger effect = lower value 0.981 | locus YIL066C, strain RNR3, stronger effect = lower value 0.987 | locus YIL073C, strain SPO22, stronger effect = lower value 0.913 | locus YIL125W, strain kgd1, stronger effect = lower value 0.987 | locus YIR030C, strain dcg1, stronger effect = lower value 0.977 | locus YJL092W, strain hpr5, stronger effect = lower value 1.01 | locus YJL095W, strain BCK1 (second series), stronger effect = lower value 1.02 | locus YJL095W, strain BCK1, stronger effect = lower value 1.04 and 0.976 | locus YJL115W, strain asf1, stronger effect = lower value 1.03 | locus YJL129C, strain trk1, stronger effect = lower value 1.02 | locus YJL134W, strain LCB3, stronger effect = lower value 0.994 | locus YJL154C, strain vps35, stronger effect = lower value 1.01 | locus YJL164C, strain tpk1, stronger effect = lower value 0.993 | locus YJL166W, strain qcr8, stronger effect = lower value 0.983 | locus YJL168C, strain set2, stronger effect = lower value 0.981 | locus YJL187C, strain SWE1 (second series), stronger effect = lower value 1 | locus YJL187C, strain SWE1, stronger effect = lower value 1.02 | locus YJR043C, strain POL32, stronger effect = lower value 0.952

Source: PubChem BioAssay AID1159580 (chemical genetic matrix, 2015)
